G9a block: qHTS Assay for Inhibitors of Histone Lysine Methyltransferase G9a; G9a H3K9 monomethylation, AlphaScreen, 2 h; Potency, µM (titrated, usually from 102 µM), inactives show top-dose activity, negative = inhibition, usual class: inhibitors; actives 8.8% (n = 350,000); also: % is scaled to controls: 0 for no effect and ±100 for the full control effect; nearly all actives have a fitted effect of over 75% in size
Target sequence (Q96KQ7 913-1193 limits assumed): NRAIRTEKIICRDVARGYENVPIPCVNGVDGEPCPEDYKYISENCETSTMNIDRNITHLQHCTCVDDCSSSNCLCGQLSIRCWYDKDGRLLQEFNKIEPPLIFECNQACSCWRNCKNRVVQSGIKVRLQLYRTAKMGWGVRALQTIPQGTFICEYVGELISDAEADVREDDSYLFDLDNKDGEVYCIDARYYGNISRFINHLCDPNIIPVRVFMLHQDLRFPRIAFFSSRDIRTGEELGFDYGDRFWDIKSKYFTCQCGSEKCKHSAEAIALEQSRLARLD
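G9a (20 nM) was preincubated 15 min with compound, then reacted 2 h at room temperature with 500 nM biotin-H3K9 peptide and 20 µM SAM. Monomethyl-H3K9 detected by AlphaScreen using anti-H3K9me1 antibody.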
JMJD2A Tudor: qHTS Assay for Inhibitors of JMJD2A-Tudor Domain; Lysine-specific demethylase 4A (Homo sapiens), O75164; AlphaScreen JMJD2A-Tudor / H3K4me3 peptide binding; Potency, µM (top dose mostly 114 µM), without a hit: at the highest dose activity change, negative = inhibition, actives largely listed as inhibitors; actives 4.4% (n = 390,000); AID 504339, 2011; also: % is scaled to controls: 0 for no effect and ±100 for the full control effect; nearly all actives have a fitted effect of over 50% in size
HP1b chromo inh: HTS for Inhibitors of HP1-beta Chromodomain Interactions with Methylated Histone Tails; Potency, µM (doses to about 114 µM), for inactives: at the top dose activity change, negative = inhibition, usual class: inhibitors; actives 0.56% (n = 390,000); AlphaScreen HP1-beta / biotin-H3K9me3 peptide binding; Chromobox protein homolog 1 (Homo sapiens), P83916; also: nearly all actives have a fitted effect of over 70% in size
Target sequence (P83916 whole entry, looked up): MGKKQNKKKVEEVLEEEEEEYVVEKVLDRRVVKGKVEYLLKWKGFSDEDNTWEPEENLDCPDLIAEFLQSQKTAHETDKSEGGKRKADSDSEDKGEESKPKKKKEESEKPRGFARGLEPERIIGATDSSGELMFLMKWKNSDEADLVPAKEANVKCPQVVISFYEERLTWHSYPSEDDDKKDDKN
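HP1-beta protein (50 nM final) preincubated 30 min at room temperature with biotinylated H3(1-18)K9me3 peptide (50 nM) in PBS pH 7.4, 0.01% Tween-20, then compound added for 30 min. AlphaScreen streptavidin donor/nickel chelate acceptor beads (10 ug/mL final), 30 min dark, luminescence read.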
PLK1 PBD block: qHTS for Inhibitors of PLK1-PDB (polo-like kinase 1 - polo-box domain): Primary Screen | Serine/threonine-protein kinase PLK1 (Homo sapiens), P53350 | AID 720504, 2013 | Plk1 PBD binding of FITC phosphopeptide, fluorescence polarization | Potency, µM, for the others: max response, negative = inhibition, actives largely listed as inhibitors | actives 2.8% (n = 360,000); also: series mostly up to about 57 µM; % is scaled to controls: 0 for no effect and ±100 for the full control effect; nearly all actives have a fitted effect of over 65% in size
BAZ2B block: qHTS Assay for Inhibitors of BAZ2B; actives 4.4% (n = 360,000); Potency, µM (series often up to 114 µM), for the others: at the top dose activity change, negative = inhibition, most hits filed as inhibitors; AlphaScreen BAZ2B-H3K14Ac peptide displacement; also: % is scaled to controls: 0 for no effect and ±100 for the full control effect; nearly all actives have a fitted effect of over 60% in size
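BAZ2B (50 nM) with biotin-H3(5-23)K14Ac peptide (50 nM) in PBS pH 7.4, 0.01% Tween-20, preformed 30 min, then compound 30 min at room temperature; top concentration 110uM. AlphaScreen streptavidin donor/nickel chelate acceptor beads (10 ug/mL final), 20 min dark, signal read.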
12-LOX inh: Primary qHTS assay for inhibitors of human arachidonate 12S-lipoxygenase (ALOX12): Round 2; purified 12hLO, xylenol orange hydroperoxide absorbance; Potency, µM (series often up to 108 µM), for the others: top-dose activity change, negative = inhibition, usual class: inhibitors; actives 1.1% (n = 580,000); also: % is scaled to controls: 0 for no effect and ±100 for the full control effect
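Purified human 12hLO (150 nM final) in 25 mM Hepes, 0.01% Triton X-100, pH 7.0 was preincubated 15 min at room temperature with compound. Then 40 uM arachidonic acid was added, 30 min. Hydroperoxide was read by Fe-XO absorbance ratio 573/405 nm.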
Active calls of the source: *; ? = inconclusive; / = no result given; ! = not active in a repeat; [ ] = dose if it differs, or a comment. An excerpt weighted towards active compounds, which were near 9% of everything screened. Calls follow the shape of the dose curve; as a rule, active = well fitted curve in the direction sought with a large enough effect; inconclusive = small, poorly fitted or top-dose-only effect, or another doubt; inactive = no such curve, though single readings can be large; an effect the other way counts as inactive or inconclusive. Potency is read from the fitted curve at half-maximal effect.

SMILES	G9a block	JMJD2A Tudor	HP1b chromo inh	PLK1 PBD block	BAZ2B block	12-LOX inh
CCc1nnc(N/N=C/c2cc(Br)c(O)cc2O)n1N	50.1µM*	79.4µM*	41.0%	-25.7%	50.1µM*	12.2%
CS(=O)(=O)NCCn1ccc2ccccc21	?	?	13.4%	29.9µM*	/	-9.8%
O=c1c2ccccc2c2ccccc2c(=O)n1-c1ccccc1	50.1µM*	-3.6%	7.3%	?	-25.0%	-5.4%
CCOC(=O)CSc1nc2ccc(N)cc2s1	31.6µM*	-18.1%	27.6%	-9.9%	-6.3%	6.7%
O=C(COC(=O)c1cccc(C(=O)OCC(=O)NC2CCCCC2)n1)NC1CCCCC1	50.1µM*	?	28.7%	0.4%	11.8%	-33.9%
CCCCCC[n+]1c(-c2ccccc2)csc1Nc1ccccc1	15.8µM*	-11.1%	17.2%	4.5%	17.8µM*	-25.8%
COCCNC(=O)c1c[nH]n2c(=O)cc(C3CCN(C(=O)OC(C)(C)C)CC3)nc12	56.2µM*	-7.8%	25.0%	0.5%	-20.7%	-2.5%
O=C(CCN1C(=O)C2C3CCC(C3)C2C1=O)OCC(=O)c1ccccc1 (stereo not drawn)	5.1%	-2.1%	19.8%	-1.6%	-12.9%	15.4%
NC1(C(=O)O)CCC1	/	/	/	/	/	1.41µM*!
C#CCOCCOCCOCCNc1nc(N2CCN(C(=O)CCCCCCCCCCNC(=O)[C@H]([C@@H](C)CC)n3cc(CCCCN=C(N)N)nn3)CC2)nc(N2CCN(C(=O)CCCCCCCCCCNC(=O)[C@@H]([C@H](C)O)n3cc(C)nn3)CC2)n1	11.8%[2.33 µM]	56.2µM*	?	0.4%	?	/
Brc1ccccc1/C=N/N1CCCCC1	-4.8%[2.33 µM]	?	-28.8%	-0.6%	?	/
O=C(Nc1cccc(-c2nnc3n2CCCC3)c1)Nc1ccccc1F	/	/	/	/	/	0.7%
COc1ccc(N2C(=O)CC(c3ccc([N+](=O)[O-])cc3)C2=O)cc1 (stereo not drawn)	?	-1.7%	37.0%	-1.2%	-2.4%	/
CC(=O)Nc1sc(N/N=C/c2ccc(O)cc2)nc1-c1ccc(C)cc1	12.6µM*	44.7µM*	39.8µM*	?	?	?
CCSC(=O)N=Nc1ccc(O)cc1	/	56.2µM*	?	26.7µM*	/	?
CCCc1nc2ccccc2n1CCc1ccccc1	-20.2%	-6.3%	46.4%	-0.8%	2.9%	-12.3%
COc1ccc(-c2ccc(NS(=O)(=O)c3cccc(Cl)c3)cc2)nn1	-7.4%[59 µM]	-16.9%	30.0%[57 µM]	/	-3.6%	-17.5%
CC(NC(=O)c1ccco1)c1nnc2n1CCN(Cc1ccc(Cl)cc1)CC2 (stereo not drawn)	/	/	/	/	/	6.9%
C#CCOCCOCCOCCNc1nc(N2CCN(C(=O)[C@H](CCCN=C(N)N)n3cc(C(N)[C@@H](C)CC)nn3)CC2)nc(N2CCN(C(=O)[C@H](CCC(=O)O)n3cc([C@@H](N)[C@H](C)CC)nn3)CC2)n1 (stereo partly drawn)	/	?	8.4%	-6.9%	/	-4.4%
Cc1cc(C([O-])=C(C(=S)Nc2ccccc2)[n+]2ccccc2)c(C)n1-c1ccccc1	/	31.6µM*	?	?	/	?
O=C(CN1C(=O)C2C3C=CC(C3)C2C1=O)Nc1ccc(F)cc1 (stereo not drawn)	-23.1%	-3.3%	23.7%	-15.5%	18.8%	-4.3%
CN1C(=O)N(C)c2cccc3cccc1c23	20.1%[2.33 µM]	-20.5%	32.6%	1.5%	4.4%	29.6%
CCOc1cc(/C=N/N2C(=O)NC3(CCCCC3)C2=O)cc(Br)c1O	?	-15.9%	11.4%	-9.6%	/	54.2%
COc1ccc(NC(=O)CSc2nnc(-c3ccc(C)cc3)c(=O)[nH]2)cc1	/	/	/	/	/	-28.5%
O=C(Nc1nc2ccccc2n1CCN1CCOCC1)c1ccc(Cl)cc1	/	-14.2%	9.4%	3.5%	-3.7%	0.5%
SMILES	G9a block	JMJD2A Tudor	HP1b chromo inh	PLK1 PBD block	BAZ2B block	12-LOX inh
Cc1[nH]nc2c1C(c1ccc(OC(=O)c3ccco3)cc1)C(C#N)=C(N)O2 (stereo not drawn)	24.3%[59 µM]	-16.0%	32.4%	-24.6%	-11.0%	332.0%
S=C(NCCc1ccccc1)Nc1ccc(Cl)cc1	28.9%[59 µM]	-20.6%	33.3%	2.3%	-9.8%	?
CN(C)c1ccc(CC2C(=O)Nc3ccccc32)cc1 (stereo not drawn)	3.16µM*	7.08µM*	28.2µM*	-8.6%	?	100.1%
COCCN(CCOC)C(=O)c1ccc(SCc2ccc(C)cc2)c([N+](=O)[O-])c1	56.2µM*	-32.6%	-15.2%	-11.9%	?	-2.4%
CN(C(=S)Nc1ccccc1F)C1(c2ccccc2Cl)CCCCC1=O (stereo not drawn)	4.4%[59 µM]	-16.9%	21.0%	-4.2%	39.7%[57.1 µM]	19.1%
CC(=O)N1CCN(Cc2nc3cc(NC(=O)c4cccs4)ccc3n2C)CC1	58.8%	4.5%	24.2%	-2.6%	7.9%	-4.6%
COc1ccccc1CN1CCc2c([nH]c3ccccc23)C1	7.08µM*	20µM*	?	-10.2%	50.1µM*	?
Cc1ccc(NC(=O)c2c(C(F)(F)F)nn(C)c2SCc2cccc(C(F)(F)F)c2)cc1C	50.5%[59 µM]	44.4%	68.4%	-0.8%	6.8%	0.0%
COc1ccc(OC)c(/C=c2\sc3nc(-c4cccs4)nn3c2=O)c1	11.2µM*	-16.7%	9.6%	?	-3.6%	-10.9%
CCc1nnc(NS(=O)(=O)c2ccc(N/C=C/C(=O)c3ccc(C)cc3)cc2)s1	39.8µM*	?	33.8%	?	50.1µM*	?
CS(=O)(=O)CCC(C(=O)OCc1ccc(Br)cc1)N1C(=O)c2ccccc2C1=O (stereo not drawn)	-12.3%[59 µM]	-15.9%	5.6%	-1.3%	-2.9%	17.8%
Cc1ccc(C(=O)CSc2ccc(-c3ccncc3)nn2)cc1	39.8µM*	-4.5%	11.6%	-0.9%	?	1.2%
CCN(CC)c1nc(-c2nn[nH]n2)nc(N(CC)CC)n1	?	89.1µM*	22.9%	-10.0%	4.4%	?
O=S(=O)(c1ccc(Cl)cc1)c1nc(-c2ccccc2F)oc1NCCCN1CCOCC1	79.4µM*	?	-16.0%	-3.7%	?	0.0%
CCCCOc1ccc(C(=O)O)cc1	-40.1%[12.7 µM]	-7.2%	21.7%	1.7%	-6.0%	3.0%
CCc1ccc(N2CC(C(=O)N/N=C/c3cc([N+](=O)[O-])ccc3O)CC2=O)cc1 (stereo not drawn)	25.1%	39.8µM*	13.5%	-1.6%	50.1µM*	?
CCN(c1ccc(NC(=O)COC(=O)C2CCN(c3ccc(C(F)(F)F)cn3)CC2)cc1)C(C)C	/	10µM*	?	-6.6%	/	36.2%
CCCCN(C(=O)c1cccc(-n2cccc2)c1)c1c(N)n(Cc2ccccc2)c(=O)[nH]c1=O	10.7%[0.501 µM]	/	/	/	44.7µM*	-27.6%
